According to ChEMBL document CHEMBL1157539, “Thousands of chemical starting points for antimalarial lead identification” (Nature, 2010):
Several values for one entry are separate records, joined by “and”; a condition that tells them apart may be missing. Identical values can stand only once.

Columns and labels:
Assay type in all cases: functional
Plasmodium falciparum [1] = experiment: GSK_TCMDC: Inhibition of Plasmodium falciparum 3D7 in whole red blood cells, using parasite LDH activity as an index of growth. Test compounds present at 2uM
Plasmodium falciparum [2] = experiment: GSK_TCMDC: Inhibition of Plasmodium falciparum Dd2 in whole red blood cells, using parasite LDH activity as an index of growth. Test compounds present at 2uM
HepG2 = experiment: GSK_TCMDC: Percent inhibition of human HepG2 cell line. Test compounds present at 10uM.

Compound	Inhibition (Plasmodium falciparum [1])	Inhibition (Plasmodium falciparum [2])	Inhibition (HepG2)
Cc1c(C)c2c(c(C)c1O)CC[C@@](C)(C(=O)NC1CCC(CN3CCC(c4c[nH]c5ccccc45)CC3)CC1)O2 (stereo not given in full)	92%	57%	29%
COC(=O)c1ccc(CC(C)NCC(O)c2ccc3ccc4ccccc4c3c2)cc1.O=C(O)/C=C/C(=O)O (stereo not given)	100%	97%	21%
O=C(Nc1ccc(Oc2ccccc2)cc1)N1CCC(CN2CCC(c3c[nH]c4ccccc34)CC2)CC1	100%	59%	53%
CCc1ccc(CN2CCC(CN(C(=O)c3ccccc3)c3ccc(Cl)cc3)CC2)cc1	96%	95%	12%
Cc1cc(N(C)C2CCN(C)CC2)nc(Nc2ccc(Br)cc2)n1	100%	92%	0%
CC[C@H]1CN2CC[C@H]1C[C@H]2[C@H](O)c1cc(Cl)nc2ccc(OC)cc12	100%	92%	0%
O=P(O)(O)Oc1c(Br)cc(Br)cc1-c1cc(Br)cc(Br)c1O [BROMOFENOFOS]	97%	0%	10%
O=C(/C=C/c1c(Cl)cccc1Cl)NC1CCC(CN2CCC(c3c[nH]c4ccccc34)CC2)CC1 (stereo not given)	93% and 100%	21% and 42%	54% and 39%
CC(C)CNCc1cccc(-c2ccc(CN(C(=O)c3cccs3)C3CCN(Cc4ccccc4)CC3)cc2)c1.O=C(O)C(F)(F)F	85%	40%	22%
CC(Cc1ccc(SC(C)C)cc1)NCC(O)c1cccc(Cl)c1.Cl (stereo not given)	99%	97%	5%
